# In PubChem BioAssay AID1159580 (chemical genetic matrix, 2015):
# Values joined by “and” are separate entries in the source; they are usually repeats but may differ in a detail not shown here. Equal values may be shown once. In all, about 5,500 compounds went through this assay and about 2,000 (36%) were called active. Roughly 18% stayed inconclusive and do not appear here. No stated cut-off is given here; in the data, active means normalized growth mostly below about 0.91 (no sharp cut-off); inconclusive means no clear call, values can overlap the other calls; inactive means mostly above about 0.92. Some of the results follow.
# Test: chemical genetic growth profiling, strain panel (AID 1159580);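 further: tested at 20 µM; growth read once vehicle control cultures reached saturation at 30 °C; 1 = growth at the plate median or of vehicle wells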
# Details: S. cerevisiae deletion strains, growth OD
compound,measurement,setting,value
COc1c(C)c2c(c(O)c1C/C=C(\C)CCC(=O)O)C(=O)OC2,normalized growth,"locus YAL013W, strain DEP1, stronger effect = lower value",0.84 (active)
same,normalized growth,"locus YAL021C, strain ccr4, stronger effect = lower value",0.556 (active)
same,normalized growth,"locus YAL026C, strain drs2, stronger effect = lower value",0.323 (active)
same,normalized growth,"locus YAL030W, strain snc1, stronger effect = lower value",0.621 (active)
same,normalized growth,"locus YBL061C, strain skt5, stronger effect = lower value",0.712 (active)
same,normalized growth,"locus YBR009C, strain hhf1, stronger effect = lower value",0.417 (active)
same,normalized growth,"locus YBR021W, strain FUR4, stronger effect = lower value",1.07 (inactive)
same,normalized growth,"locus YBR023C, strain chs3, stronger effect = lower value",0.602 (active)
same,normalized growth,"locus YBR171W, strain sec66, stronger effect = lower value",0.945 (inactive)
same,normalized growth,"locus YBR229C, strain ROT2, stronger effect = lower value",0.973 (inactive)
same,normalized growth,"locus YBR231C, strain swc5, stronger effect = lower value",0.386 (active)
same,normalized growth,"locus YBR279W, strain paf1, stronger effect = lower value",0.613 (active)
same,normalized growth,"locus YCL011C, strain gbp2, stronger effect = lower value",0.47 (active)
same,normalized growth,"locus YCL016C, strain dcc1, stronger effect = lower value",0.518 (active)
same,normalized growth,"locus YCL029C, strain bik1, stronger effect = lower value",0.723 (active)
same,normalized growth,"locus YCL069W, strain vba3, stronger effect = lower value",0.395 (active)
same,normalized growth,"locus YCR088W, strain abp1, stronger effect = lower value",0.508 (active)
same,normalized growth,"locus YDL005C, strain med2, stronger effect = lower value",0.915 (inactive)
same,normalized growth,"locus YDL035C, strain GPR1, stronger effect = lower value",0.789 (active)
same,normalized growth,"locus YDL040C, strain nat1, stronger effect = lower value",0.758 (active)
same,normalized growth,"locus YDL074C, strain BRE1, stronger effect = lower value",0.498 (active)
same,normalized growth,"locus YDL101C, strain DUN1, stronger effect = lower value",0.95 (inactive)
same,normalized growth,"locus YDL134C, strain PPH21, stronger effect = lower value",0.876 (active)
same,normalized growth,"locus YDL185W, strain tfp1, stronger effect = lower value",0.185 (active)
same,normalized growth,"locus YDL192W, strain arf1, stronger effect = lower value",0.737 (active)
same,normalized growth,"locus YDR001C, strain nth1, stronger effect = lower value",0.604 (active)
same,normalized growth,"locus YDR069C, strain doa4, stronger effect = lower value",0.713 (active)
same,normalized growth,"locus YDR101C, strain arx1, stronger effect = lower value",0.668 (active)
same,normalized growth,"locus YDR137W, strain rgp1, stronger effect = lower value",0.345 (active)
same,normalized growth,"locus YDR150W, strain NUM1, stronger effect = lower value",0.997 (inactive)
same,normalized growth,"locus YDR159W, strain sac3, stronger effect = lower value",0.401 (active)
same,normalized growth,"locus YDR162C, strain NBP2, stronger effect = lower value",0.77 (active)
same,normalized growth,"locus YDR195W, strain ref2",1.09 (inactive)
same,normalized growth,"locus YDR297W, strain sur2, stronger effect = lower value",0.664 (active)
same,normalized growth,"locus YDR318W, strain mcm21, stronger effect = lower value",0.625 (active)
same,normalized growth,"locus YDR334W, strain swr1, stronger effect = lower value",0.341 (active)
same,normalized growth,"locus YDR335W, strain msn5, stronger effect = lower value",0.549 (active)
same,normalized growth,"locus YDR388W, stronger effect = lower value",0.75 (active)
same,normalized growth,"locus YDR392W, strain spt3, stronger effect = lower value",0.0934 (active)
same,normalized growth,"locus YDR502C, strain sam2, stronger effect = lower value",0.666 (active)
same,normalized growth,"locus YEL003W, strain gim4, stronger effect = lower value",0.539 (active)
same,normalized growth,"locus YEL037C, strain rad23, stronger effect = lower value",0.451 (active)
same,normalized growth,"locus YEL061C, strain CIN8 (second series), stronger effect = lower value",0.368 (active)
same,normalized growth,"locus YEL061C, strain CIN8, stronger effect = lower value",0.863 (active)
same,normalized growth,"locus YER015W, strain faa2, stronger effect = lower value",0.667 (active)
same,normalized growth,"locus YER016W, strain bim1, stronger effect = lower value",0.761 (active)
same,normalized growth,"locus YER110C, stronger effect = lower value",1.02 (inactive)
same,normalized growth,"locus YER111C, strain swi4, stronger effect = lower value",0.662 (active)
same,normalized growth,"locus YER155C, strain BEM2 (second series), stronger effect = lower value",0.363 (active)
same,normalized growth,"locus YER155C, strain BEM2, stronger effect = lower value",0.781 (active)
same,normalized growth,"locus YER167W, strain BCK2, stronger effect = lower value",0.582 (active)
same,normalized growth,"locus YFR010W, strain ubp6, stronger effect = lower value",0.384 (active)
same,normalized growth,"locus YGL078C, strain dbp3, stronger effect = lower value",0.349 (active)
same,normalized growth,"locus YGL086W, strain mad1, stronger effect = lower value",0.759 (active)
same,normalized growth,"locus YGL167C, strain pmr1, stronger effect = lower value",0.666 (active)
same,normalized growth,"locus YGL173C, strain kem1, stronger effect = lower value",0.82 (active)
same,normalized growth,"locus YGL227W, strain vid30, stronger effect = lower value",0.494 (active)
same,normalized growth,"locus YGL240W, strain doc1, stronger effect = lower value",0.95 (inactive)
same,normalized growth,"locus YGL248W, strain PDE1, stronger effect = lower value",0.861 (active)
same,normalized growth,"locus YGL253W, strain hxk2, stronger effect = lower value",0.437 (active)
same,normalized growth,"locus YGR078C, strain PAC10, stronger effect = lower value",0.808 (active)
same,normalized growth,"locus YGR135W, strain pre9, stronger effect = lower value",0.874 (active)
same,normalized growth,"locus YGR229C, strain SMI1, stronger effect = lower value",0.608 (active)
same,normalized growth,"locus YGR252W, strain gcn5, stronger effect = lower value",1.01 (inactive)
same,normalized growth,"locus YHR013C, strain ard1, stronger effect = lower value",0.533 (active)
same,normalized growth,"locus YHR027C, strain rpn1, stronger effect = lower value",0.699 (active)
same,normalized growth,"locus YHR030C, strain SLT2, stronger effect = lower value",0.974 (inactive) and 0.154 (active)
same,normalized growth,"locus YHR079C, strain IRE1 (second series), stronger effect = lower value",0.536 (active)
same,normalized growth,"locus YHR079C, strain IRE1, stronger effect = lower value",0.165 (active)
same,normalized growth,"locus YHR094C, strain hxt1, stronger effect = lower value",0.734 (active)
same,normalized growth,"locus YHR129C, strain ARP1, stronger effect = lower value",0.869 (active)
same,normalized growth,"locus YHR142W, strain chs7, stronger effect = lower value",0.33 (active)
same,normalized growth,"locus YHR200W, strain rpn10, stronger effect = lower value",0.889 (active)
same,normalized growth,"locus YIL066C, strain RNR3, stronger effect = lower value",0.835 (active)
same,normalized growth,"locus YIL073C, strain SPO22, stronger effect = lower value",0.794 (inactive)
same,normalized growth,"locus YIL125W, strain kgd1, stronger effect = lower value",0.238 (active)
same,normalized growth,"locus YIR030C, strain dcg1, stronger effect = lower value",0.745 (active)
same,normalized growth,"locus YJL092W, strain hpr5, stronger effect = lower value",0.505 (active)
same,normalized growth,"locus YJL095W, strain BCK1 (second series), stronger effect = lower value",0.714 (active)
same,normalized growth,"locus YJL095W, strain BCK1, stronger effect = lower value",0.755 (active) and 0.169 (active)
same,normalized growth,"locus YJL115W, strain asf1, stronger effect = lower value",0.593 (active)
same,normalized growth,"locus YJL129C, strain trk1, stronger effect = lower value",0.686 (active)
same,normalized growth,"locus YJL134W, strain LCB3, stronger effect = lower value",0.976 (inactive)
same,normalized growth,"locus YJL154C, strain vps35, stronger effect = lower value",0.596 (active)
same,normalized growth,"locus YJL164C, strain tpk1, stronger effect = lower value",0.469 (active)
same,normalized growth,"locus YJL166W, strain qcr8, stronger effect = lower value",0.641 (active)
same,normalized growth,"locus YJL168C, strain set2, stronger effect = lower value",0.979 (inactive)
same,normalized growth,"locus YJL187C, strain SWE1 (second series), stronger effect = lower value",0.749 (active)
same,normalized growth,"locus YJR043C, strain POL32, stronger effect = lower value",0.906 (inactive)
same,normalized growth,"locus YJR066W, strain TOR1, stronger effect = lower value",0.0708 (active)
same,normalized growth,"locus YJR075W, strain HOC1, stronger effect = lower value",0.772 (active)
